Data: ChEMBL document CHEMBL1201862, “PubChem BioAssay data set” (2004)
Among all 220,000 compounds or so, about 10 (0.005%) were called active. The rule behind the calls is not given here. This excerpt belongs to a sample that is enriched for actives.

test: enhancers of HSV replication in host cells, fold increase, host cell viability (AID 1956); format: functional

Row | SMILES | Conc @ Max Fold Incr
1 | N#C/C(=C/c1ccc(N2CCOCC2)o1)C(=O)NC1CCCCC1 | 25 µM (active)
